# Screens (PubChem)
# SNCA expr inh = Primary qHTS assay for inhibitors of alpha-synuclein gene (SNCA) expression. HEK-293 SNCA-luciferase knock-in, luminescence, 24 h. Potency, µM (titrated, usually from 57.2 µM), without a hit: at the top dose activity change, negative = inhibition, most hits filed as inhibitors. 140,000 tested, 0.17% active. AID 1671194, 2021;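 also: potency is read from the fitted curve at half-maximal effect; plate controls were DMSO cells for no effect and cell-free wells for full effect; nearly all actives have a fitted effect of over 45% in size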
# KDM5B inh = Primary screen for KDM5B Histone Demethylases FDH-coupled qHTS; Lysine-specific demethylase 5B (Homo sapiens), Q9UGL1; KDM5B demethylase, FDH-coupled NADH fluorescence (FDH is formaldehyde dehydrogenase); Potency, µM (titrated, usually from 57.7 µM), hits mostly inhibitors; 220,000 tested, 2.6% active; also: potency is read from the fitted curve at half-maximal effect; 0% is about no effect; nearly all actives have a fitted effect of over 70% in size
# Target sequence (Q9UGL1 whole entry, looked up): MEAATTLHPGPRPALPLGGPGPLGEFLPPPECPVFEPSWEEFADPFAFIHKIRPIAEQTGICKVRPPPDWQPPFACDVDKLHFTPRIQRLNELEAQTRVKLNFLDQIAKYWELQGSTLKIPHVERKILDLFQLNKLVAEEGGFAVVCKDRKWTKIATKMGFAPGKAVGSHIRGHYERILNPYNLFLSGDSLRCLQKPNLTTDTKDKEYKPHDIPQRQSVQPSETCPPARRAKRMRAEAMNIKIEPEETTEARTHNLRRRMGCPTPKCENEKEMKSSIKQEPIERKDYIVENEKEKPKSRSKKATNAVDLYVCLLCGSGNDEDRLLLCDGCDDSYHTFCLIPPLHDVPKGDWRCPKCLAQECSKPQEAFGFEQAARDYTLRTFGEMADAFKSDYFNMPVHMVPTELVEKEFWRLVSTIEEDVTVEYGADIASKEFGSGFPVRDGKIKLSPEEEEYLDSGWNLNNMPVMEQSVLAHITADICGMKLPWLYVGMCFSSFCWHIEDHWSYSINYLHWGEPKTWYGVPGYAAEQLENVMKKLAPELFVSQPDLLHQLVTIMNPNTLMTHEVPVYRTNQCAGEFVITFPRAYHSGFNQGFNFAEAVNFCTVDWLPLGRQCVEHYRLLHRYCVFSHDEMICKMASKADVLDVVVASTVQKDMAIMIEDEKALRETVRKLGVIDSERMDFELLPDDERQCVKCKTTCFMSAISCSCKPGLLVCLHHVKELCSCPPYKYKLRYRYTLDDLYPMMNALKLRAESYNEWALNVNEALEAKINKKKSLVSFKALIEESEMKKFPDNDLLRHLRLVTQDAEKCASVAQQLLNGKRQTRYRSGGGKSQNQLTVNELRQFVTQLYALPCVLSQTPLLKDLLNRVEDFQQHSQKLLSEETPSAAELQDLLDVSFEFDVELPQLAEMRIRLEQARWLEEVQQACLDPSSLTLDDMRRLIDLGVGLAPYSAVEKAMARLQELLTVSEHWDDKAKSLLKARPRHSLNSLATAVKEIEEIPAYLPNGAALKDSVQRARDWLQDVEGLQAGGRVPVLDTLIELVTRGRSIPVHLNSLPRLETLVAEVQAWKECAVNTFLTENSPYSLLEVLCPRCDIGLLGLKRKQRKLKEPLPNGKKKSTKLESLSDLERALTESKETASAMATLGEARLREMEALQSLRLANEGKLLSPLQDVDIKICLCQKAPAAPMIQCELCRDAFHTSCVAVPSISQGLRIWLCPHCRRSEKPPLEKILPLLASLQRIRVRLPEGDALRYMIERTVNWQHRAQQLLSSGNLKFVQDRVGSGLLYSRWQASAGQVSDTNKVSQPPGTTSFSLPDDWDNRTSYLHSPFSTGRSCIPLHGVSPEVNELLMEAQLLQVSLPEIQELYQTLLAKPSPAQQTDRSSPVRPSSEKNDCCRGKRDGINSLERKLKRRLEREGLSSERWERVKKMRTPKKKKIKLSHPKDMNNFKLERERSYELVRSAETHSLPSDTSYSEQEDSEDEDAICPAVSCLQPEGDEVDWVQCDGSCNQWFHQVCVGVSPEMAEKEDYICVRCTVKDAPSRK
#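 Inhibition is measured as reduced NADH fluorescence generation from FDH coupling to formaldehyde release. Truncated KDM5BΔAP at 200 nM final acts on H3K4me3 peptide (12.5 µM in substrate mix) in pH 7.5 HEPES buffer with Tween-20, 30 min, room temperature.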
# SNCA viab count = GF-AFC viability counterscreen for inhibitors of alpha-synuclein gene (SNCA) expression; 150,000 tested, 0.12% active; Potency, µM (titrated, usually from 57.1 µM), for inactives: top-dose activity change, negative = cytotoxicity, most hits filed as cytotoxic; AID 1671193, 2021; HEK-293-SNCA-luc viability, GF-AFC fluorescence, 24 h;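 also: potency is read from the fitted curve at half-maximal effect; 0% = DMSO-treated cells and -100% = medium-only wells without cells; nearly all actives have a fitted effect of over 30% in size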
#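 Cytotoxicity counterscreen: after 24 h compound treatment of genome-edited SNCA-luciferase HEK-293 cells, live-cell protease substrate GF-AFC read by fluorescence after 30 min; activity scaled between DMSO (0%) and medium-only (-100%), curves Hill-fitted.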
# IP6K1 inhibitor = Primary qHTS assay for small molecule inhibitors of Inositol hexaphosphate kinase 1 (IP6K1) | Inositol hexakisphosphate kinase 1 (Homo sapiens), Q92551 | IP6K1 kinase, ADP-Glo luminescence, 2 h; active compounds read low | activity change, % (series mostly up to about 58 µM) | 140,000 tested, 0.81% active; in the data active = activity change below about -25%; also: % is scaled to controls: 0 for no effect and ±100 for the full control effect
#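 ADP-Glo luminescence measures ADP made by human IP6K1 during a 2 h RT reaction with ATP/IP6 (mix at 1.3 mM/130 uM); top library doses 57.5 and 19.1 uM final.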
# * hit, by the source's call; i = inactive; ? = inconclusive; / = no result shown; [ ] = dose if it differs, or a comment. Most compounds without a hit are left out; they make up all but 2.8% or so of the library. Unless noted, calls follow the shape of the dose curve; as a rule, active = well fitted curve in the direction sought with a large enough effect; inconclusive = small, poorly fitted or top-dose-only effect, or another doubt; inactive = no such curve, though single readings can be large; an effect the other way counts as inactive or inconclusive.
SMILES,SNCA expr inh,KDM5B inh,SNCA viab count,IP6K1 inhibitor
O=C(NC1CCN(c2cc(-c3ccc(F)cc3)[nH]n2)C1)c1c[nH]c2ccccc12 (stereo unspecified),?,14µM*,?,0
COCCNC(=O)c1ccc2c(c1)N(C)C(CC(=O)N(C)CC(C)C)CO2 (stereo unspecified),-22%,32µM*,-4%,11
COc1ccccc1-c1cc2c(ccn2C)c(C(=O)NCc2cnccn2)n1,12%[87.6 µM],32µM*,3%[87.6 µM],-13
COc1ccc(S(=O)(=O)N[C@H]2[C@H](O)[C@H](O)C[C@@H]2c2ccc(C(F)(F)F)cc2)cc1,-17%[87.6 µM],i,-3%[87.6 µM],13
O=C(NCCC1=CCCCC1)C1CC(=O)N(c2n[nH]c3ccccc23)C1 (stereo unspecified),24%,25µM*,7%,-1
CN1Cc2cccn2CC1CNC(=O)c1nn(C)c2ccccc12 (stereo unspecified),0%,16µM*,-15%,-3
CCC(C)(C)C1CCC(NC(=O)Cc2ccc(OC)c(OC)c2OC)CC1 (stereo unspecified),/,i,/,/
O=C(c1cccc2[nH]ccc12)N1CCC2(CC1)CN(c1ncccn1)CC2CO (stereo unspecified),-7%,32µM*,-8%,11
COc1cc(-c2ccnc3nc(CCc4ccccc4)nn23)cc(OC)c1OC,7%,14µM*,2%,13
CC(C)N1C[C@H](O)C[C@H]1c1nnc2n1CCN(C(=O)c1cccnc1)CC2,11%,i,1%,-4
Cc1cnc(Nc2ccc(N3CCN(C)CC3)cc2)nc1Nc1cccc(S(=O)(=O)NC(C)(C)C)c1,92%,/,?,/
O=C(NC1CCN(c2cc(-c3cccs3)[nH]n2)C1)c1ccc(F)cc1Cl (stereo unspecified),6%,16µM*,9%,7
COc1cccc(NC(=O)CN2C(=O)CC(c3ccccc3)=Nc3ccccc32)c1,/,i,/,/
CC(=O)Nc1ccc(C2(C(=O)N3CCN(c4ccccc4)CC3)CCCCC2)cc1,4%,i,-9%,8
O=C(NC1CCOCC1)c1cc(-c2ccccc2F)cc2c1OCCN2Cc1cccnc1,-7%,22µM*,-12%,-12
COc1c/c(=C2\C=c3ccccc3=N2)[nH]/c1=C\c1[nH]c(C)cc1C,/,/,4.7µM*,-12
CN(C)CCNC(=O)c1n[nH]c2c1CN(C(=O)c1ccc(F)cc1F)CC2,-19%,i,2%,0
Cc1ccc(S(=O)(=O)c2nnn3c2nc(N2CCOCC2)c2ccccc23)cc1C,4%,79µM*,6%,15
O=C(NCc1cccc(Cl)c1)c1ccc2oc(-c3ccnc(Cl)c3)nc2c1,20%,/,-2%[12.5 µM],13
C[C@@H]1CCN(C(=O)CC#N)C[C@H]1N(C)c1ncnc2[nH]ccc12,?,/,-22%,/
Cn1ccnc1-c1ccc(N2CC[C@](C)(O)[C@@H](O)C2)nn1,220%,?,5%,-4
CN(C)C[C@@H]1CN(c2ncccn2)C[C@H]1NC(=O)CCCc1ccccc1,-5%,32µM*,0%,6
Cc1cc(C(=O)N[C@@H]2CCOC[C@H]2OCC(=O)O)sc1-c1ccccc1,-5%,25µM*,2%,-6
Cn1ccnc1-c1ccc(N2CCC(C(O)Cc3ccccc3)CC2)nn1 (stereo unspecified),-34%,28µM*,-13%,5
Cc1cc2c(-c3ccccc3O)nc(-c3c(C)noc3C)cc2[nH]1,46%[87.6 µM],35µM*,?,-21
SMILES,SNCA expr inh,KDM5B inh,SNCA viab count,IP6K1 inhibitor
O=C(NCc1cccnc1)c1nc(-c2ccccc2)cc2[nH]ccc12,-12%[87.6 µM],35µM*,-5%[87.6 µM],-8
Cc1ccc(CNC(=O)c2ccc(-c3ccc(N4CCSCC4)nc3)cc2)o1,24%,i,?,-6
CC(C)C[C@@H]1N[C@H](C(=O)NC2CCC2)Cc2cn(CC3CC3)c3cccc1c23,?,i,-5%[87.6 µM],-5
CO[C@H]1C[C@@H](O)C12CCN(C(=O)CCc1ccc(-c3cccs3)o1)CC2,-33%,14µM*,?,-12
Oc1ccccc1CN1CCNc2cnc(Nc3ccccc3)cc2C1,?,22µM*,-18%[87.6 µM],-16
Fc1ccc(-c2noc([C@@H]3Cc4nc[nH]c4CN3Cc3ccccc3)n2)cc1Cl,47%[87.6 µM],35µM*,-7%[87.6 µM],0
CN(C)C(=O)COC(=O)c1cc(-c2ccc(C3CCNCC3)cc2)c2ccc(-c3ccc(C(F)(F)F)cc3)cc2c1,/,/,30µM*,2
COc1ccc(-c2cc(C(=O)N3CCCC3)ccn2)cc1F,-4%,28µM*,-5%,25
O=C1COc2ccc(-c3ccccc3)nc2CN1Cc1ccc(F)cc1,-30%[87.6 µM],i,-1%[87.6 µM],1
CN(C)c1nc(-c2ccccc2C(F)(F)F)nc2ccccc12,-6%,/,-16%,/
COc1ccc(C2(C(=O)N3CCCC(CN4CCCC4)CC3)CC2)cc1 (stereo unspecified),-3%,?,-1%,-12
c1ccc(-c2cc(NCCCOc3cccnc3)n3nccc3n2)cc1,7%,22µM*,-13%,2
Cn1ccc2c(C(=O)NCC3CCC(=O)N3)nc(-c3ccccc3)cc21 (stereo unspecified),?,i,3%[87.6 µM],10
COc1ccc(OCC2(C)COc3ccc(C(=O)NCC(C)C)cc3N2)cc1 (stereo unspecified),?,25µM*,-1%[87.6 µM],-1
Cc1[nH]c(=O)c(C#N)cc1C(=O)N1CCC2(CC1)C(=O)Nc1ccccc12,3%,22µM*,2%,9
O=C(C1Cn2cccc2C(=O)N1Cc1ccccc1)N1CCc2ccccc2C1 (stereo unspecified),-22%,i,-27%,0
Cc1ccc(CC(=O)N2C[C@@H](CN3CCOCC3)[C@@H](CO)C2)cc1F,0%,i,-13%,7
COCCNC(=O)c1nc(-c2ccccc2OC)c2cnccn12,12%[87.6 µM],32µM*,21%[87.6 µM],0
Cn1cc(CN2Cc3c(cc(N4CCOCC4)nc3-c3ccc(CO)cc3)C2=O)cn1,-18%[87.6 µM],35µM*,11%[87.6 µM],12
Cc1cc2oc(=O)cc(CN3CCOCC3(C)C)c2cc1C(C)C,/,i,/,/
O=C(NC1CC1)c1nc(-c2cccc(C(F)(F)F)c2)c2cnccn12,3%,i,13%,1
Cc1cccc(-c2nc3cnccn3c2NCCC(=O)NCc2ccc(F)c(Cl)c2)c1,0%,28µM*,?,19
c1ccc(CCCc2noc(-c3ccc(NCc4ccccn4)nc3)n2)cc1,119%,?,-5%,27
COCCN1C(=O)c2ccccc2C(C(=O)Nc2cc(OC)cc(OC)c2)C12CCCC2 (stereo unspecified),-15%,?,-5%,16
O=C(OCc1nc2ccccc2o1)c1cccc(S(=O)(=O)NC2CC2)c1,/,i,/,/
CNC(=O)C1CCN(C(C)C(=O)NCc2ccccc2Cl)CC1 (stereo unspecified),/,i,/,/
CN1C(=O)N(c2ccc(Cl)c(Cl)c2)C(C)(O)CC1(C)C (stereo unspecified),/,i,/,/
